# From PubChem BioAssay
# Calls of active or inactive are those of the source.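 How the source made its calls: active means inhibition above 20% together with a positive visual image hit; inconclusive means visual image hit but inhibition not above 20%; inactive means no visual image hit.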
# Test: inhibitors of TNFa-induced NFkB p65 translocation, primary screen, imaging, HUVEC, MLSMR starter and 10KST1 sets (AID 438);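 further: compound added about 3h40 before a 20 min TNFalpha stimulation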;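 on inhibition: signal is the nuclear over cytoplasmic p65 intensity ratio per well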
# Details: HUVEC TNFa-induced p65 nuclear translocation; cell count: measured here: nuclei count (cytotoxicity indicator), at 2.08 µM; inhibition: at 2 µM, stronger effect = higher value, 0% TNFa-plus-vehicle, 100% no-TNFa wells
SMILES,cell count,inhibition
CCC(=NC(C)c1ccccc1)c1c(O)n(C)c(=O)n(C)c1=O (stereo not given),287,9.3% (inactive)
O=C(c1ccc(S(=O)(=O)N2CCOCC2)cc1)N1CCc2ccccc2C1,401,-1% (inactive)
CCOC(=O)C1CCN(C(=O)C2CCN(S(=O)(=O)c3cc(Cl)ccc3Cl)CC2)CC1,738,-4.9% (inactive)
CCn1cnc2cc(NCc3cccc(OC)c3O)ccc21,322,-2.8% (inactive)
CC(OC1=CC(=O)CCC1)C(=O)c1ccccc1 (stereo not given),370,10.4% (inactive)
CCC(=O)N1CCc2cc(S(=O)(=O)CCC(=O)Nc3ccc(C)c(F)c3)ccc21,565,2.7% (inactive)
Cc1ccc(Cl)cc1NC(=O)CSc1nnc(C)n1-c1ccccc1,783,-5.4% (inactive)
O=C(CN1CCOCC1)Nc1cccc(C(=O)Nc2cccc(C(F)(F)F)c2)c1,199,4.3% (inactive)
COc1cccc(NC(=O)COc2ccccc2C(N)=O)c1,221,-1.2% (inactive)
COc1ccc(C)cc1S(=O)(=O)N1CCN(Cc2ccccc2)CC1,708,-7.1% (inactive)
Cc1ccc(OCC(O)Cn2c(=N)n(CCN3CCCCC3)c3ccccc32)cc1 (stereo not given),277,4.5% (inactive)
CCCCC(NC(C)=O)c1nc2ccccc2n1CCC (stereo not given),294,-3.7% (inactive)
O=C(c1cc(-c2ccco2)nn1-c1cccc(Cl)c1)N1CCCCC1,502,-4.7% (inactive)
COC(=O)C1=C(C)NC(=O)C1(NC(=O)CN1CCCC1=O)C(F)(F)F (stereo not given),879,3.6% (inactive)
CN1CCN(S(=O)(=O)c2ccc(Sc3nnc(-c4cccs4)n3-c3ccccc3)nc2)CC1,603,-11% (inactive)
CC(C)N(C=O)C1(C(=O)NC2CCCCC2)CCCCC1,584,-6.3% (inactive)
COc1ccc(NC(=O)CSc2nnc(-c3ccncc3)n2CC2CCCO2)c(OC)c1 (stereo not given),587,-6.1% (inactive)
CC1(C)CC(=O)c2cnc(NCc3ccco3)nc2C1,480,7.7% (inactive)
c1ccc2c(c1)C(=Nn1cnnc1)c1ccccc1-2,606,-3.4% (inactive)
O=C(CN1C(=O)NC(Cc2ccccc2)C1=O)Nc1ccccc1 (stereo not given),436,0% (inactive)

SMILES,cell count,inhibition
O=C1CSC(c2cn(-c3ccccc3)nc2-c2ccccc2)N1Cc1ccco1 (stereo not given),480,-6.3% (inactive)
CN(C)S(=O)(=O)c1ccc2c(c1)C(CC(=O)O)OC2=O (stereo not given),616,2.3% (inactive)
COc1ccc2nc(NC(=O)CSc3nnc(-c4ccoc4C)n3C)sc2c1,392,9.9% (inactive)
COCCn1nnnc1C(C(C)C)N(Cc1cccnc1)Cc1ccccc1Cl (stereo not given),526,2.1% (inactive)
O=C(NCc1cccs1)C(Cc1ccccc1)NS(=O)(=O)c1cccs1 (stereo not given),469,-1.7% (inactive)
COC(=O)C1=C(C)N(c2ccc(C(=O)OC)cc2)C(=O)C1,734,4% (inactive)
Cc1ccc(-n2c3c(cc(C(=O)O)c2=O)C(=O)CC(C)(C)C3)cc1,418,2.8% (inactive)
COc1ccc(OC)c(NC(=O)CCN2CCN(c3ccccc3F)CC2)c1,529,10.1% (inactive)
OCc1nc(CO)n(Cc2ccccc2)n1,447,-17.6% (inactive)
O=C(COc1ccc(Cl)cc1)Nc1nc(-c2cccs2)cs1,718,-6.1% (inactive)
CCNS(=O)(=O)c1ccc(S(=O)(=O)N(Cc2ccccn2)C2CCCCC2)cc1,579,3.8% (inactive)
CC1N=C2c3ccccc3N=C(SCc3cc(=O)n4cc(Cl)ccc4n3)N2C1=O (stereo not given),346,7.6% (inactive)
CCOC(=O)C1=C(C)N(C)C(C)=C(C(=O)OCC)C1c1cccnc1,366,-5.2% (inactive)
FC(F)Sc1nnc(-c2cccs2)n1-c1ccccc1,824,-5% (inactive)
Cc1noc(NS(=O)(=O)c2ccc(N3C(=O)c4ccccc4C3=O)cc2)c1C,754,-11.1% (inactive)
CC(=O)N1CCc2cc(S(=O)(=O)NCCC3=CCCCC3)ccc21,399,3.5% (inactive)
Cc1onc(-c2ccccc2)c1C(N)=O,506,-11.2% (inactive)
CC(C(=O)Nc1ccccc1-c1ccccc1)N1CCN(C(=O)c2ccco2)CC1 (stereo not given),546,-11.2% (inactive)
CNC(=O)CSc1nnc(-c2cc(C)cc(C)c2)o1,669,-5% (inactive)
CCOc1ccc(Cl)cc1S(=O)(=O)N1CCCC1,208,1.4% (inactive)
